NLRP3 yeast inh: NALP3 inhibition in yeast | 330,000 compounds, 0.39% hits | Yeast reconstituted NLRP3/ASC/caspase-1, beta-gal luminescence, 24 h | inhibition, % at 10 µM;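 active means inhibition of 50% or more; inactive means inhibition below 50%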;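 further: plate controls were induced DMSO wells for no effect and uninduced yeast grown without galactose for full effect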
V-ATPase pHluor: alters yeast V-ATPase proton transport; S. cerevisiae, pHLuorin cytosolic pH fluorescence; response, % at 10 µM; 350,000 compounds, 0.37% hits; AID 504577; in the data active means response mostly above about 7.3%, no sharp cut-off; inactive means mostly below about 5.4%; further: actives read high
NALP1 inh: NALP1 inhibition | S. cerevisiae NALP1/ASC/caspase-1 growth, X-gal OD620, 72 h | inhibition, % at 10 µM | 280,000 compounds, 0.61% hits; in the data active means inhibition mostly above about 24%, no sharp cut-off; inactive means mostly below about 32%
TIM10 inh: inhibits growth of TIM10 yeast strain; S. cerevisiae TIM10 strain growth, BacTiter-Glo luminescence, 24 h; inhibition, % at 10 µM; 330,000 compounds, 1.4% hits;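 active means inhibition of 40% or more at the single tested concentration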;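 further: wild-type TIM10 isogenic control strain grown at permissive 25 °C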
tim23-1 inh: growth inhibitors of tim23-1 mutant yeast; S. cerevisiae tim23-1 growth, BacTiter-Glo luminescence, 24 h; inhibition, % at 20 µM; 330,000 compounds, 1.3% hits; AID 463212;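 active means growth inhibition of the mutant yeast at or above 50%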;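 further: temperature-sensitive mutant grown at 25 °C; plate controls were DMSO-treated mutant yeast for no effect and medium wells lacking yeast for full effect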
tim10-1 inh: inhibits growth of tim10-1 mutant yeast | S. cerevisiae tim10-1 ts strain growth, BacTiter-Glo, 24 h | inhibition, % at 20 µM | 330,000 compounds, 2.2% hits;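 active means inhibition of at least 40%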;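 further: mutant grown at 25 °C; 0% = DMSO wells with yeast and 100% = wells holding no yeast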
tim10-1 conf: confirmation of tim10-1 mutant yeast growth inhibitors | 7,400 compounds, 56% hits | S. cerevisiae tim10-1 ts strain growth, BacTiter-Glo, 24 h | inhibition, % at 20 µM | shares compounds with tim10-1 inh;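 active means inhibition of yeast growth at or above a set limit in either of two repeat tests at 20 µM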;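 further: tim10-1 mutant grown at permissive 25 °C to find synthetic lethal compounds; 0% = DMSO yeast wells and 100% = medium wells without yeast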
tim10 confirm: TIM10 yeast growth inhibition, confirmed; shares compounds with TIM10 inh; S. cerevisiae tim10 strain growth, BacTiter-Glo luminescence, 24 h; inhibition, % at 10 µM; 4,600 compounds, 63% hits;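 active means inhibition of yeast growth at or above a set limit in either of two replicates at 10 µM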;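 further: this counterscreen used the strain with wild-type TIM10; 0% = yeast with DMSO and 100% = medium wells lacking yeast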
* marks the source's active call; other numbers are inactive results; nt = not tested or not shown. Hits are enriched below; roughly 4.2% of the tested compounds scored in any of these assays.

SMILES	NLRP3 yeast inh	V-ATPase pHluor	NALP1 inh	TIM10 inh	tim23-1 inh	tim10-1 inh	tim10-1 conf	tim10 confirm
Nc1ncnc(Nc2ccccc2Cl)n1	-4.6	-5.2	9.8	8.6	-15.2	-13.9	nt	nt
COC(=O)Cc1csc(NC(=O)CSc2nncn2C)n1	6.9	nt	nt	1.5	3.2	-7.3	nt	nt
Cc1nc(N2CCC(C)CC2)c2oc3ccccc3c2n1	1.8	4.4	6.6	45.6*	45.9	48.9*	27.4	46.8*
Cc1ccc(NCCC(=O)c2ccc(Br)cc2)cc1	21.2	1.2	37.3	-4.0	7.6	1.2	nt	nt
COc1ccc(-n2c(=O)c3c4c(sc3n3c(=S)[nH]nc23)CCCC4)cc1	15.5	9.4	11.6	48.2*	30.1	40.0	37.3*	18.4
O=C(NN1C(=O)/C(=C/c2cccnc2)SC1=S)C(c1ccccc1)c1ccccc1	20.1	-1.6	8.7	41.5*	40.9	49.4*	41.2*	21.1
COc1ccc2nc(Nc3nc(C)c(C(C)=O)s3)sc2c1	25.1	-1.1	-6.5	28.3	19.5	18.1	nt	nt
COc1ccc(-n2c(COc3ccc(Cl)cc3)nnc2SCc2ccc(C#N)cc2)cc1	14.0	-2.5	10.4	23.5	23.4	39.9	nt	nt
COC(=O)C(C(C)=O)C1=C/C(=N\S(=O)(=O)c2ccc(C)cc2)c2ccccc2C1=O (centres undefined)	4.3	-0.2	1.3	42.8*	44.1	40.1*	40.9*	29.5
O=C(O)C[C@H]1c2cc(F)ccc2S(=O)(=O)N1C1CCN(Cc2ccccc2)CC1	-13.2	4.5	nt	-4.8	9.9	4.2	nt	nt
CCOC(=O)C1CCN(C(=O)c2sc3nc(-c4ccc(F)cc4)cn3c2C)CC1	-1.6	-2.5	4.7	78.1*	43.2	74.2*	73.8*	69.2*
c1ccc(Oc2nc(-c3ccccn3)nc3ccccc23)cc1	48.2	3.1	16.8	50.2*	47.2	43.4*	23.3	19.5
Cc1coc2c1C(=O)C(=O)c1c-2ccc2c1CCCC2(C)C	7.8	1.9	-12.9	43.6*	47.4	47.7*	37.6*	36.5*
O=C(/C=C/c1ccc2ccccc2n1)c1cc(Cl)ccc1O	17.1	-4.3	10.6	53.5*	45.3	54.2*	37.5*	36.0*
CCCN1C(=O)/C(=C/c2ccc(C)s2)NC1=S	-5.8	-4.3	-0.1	45.2*	36.3	46.5*	12.2	40.5*
O=C(c1ccc(-n2cncn2)c([N+](=O)[O-])c1)N1CCN(S(=O)(=O)c2ccccc2F)CC1	18.1	1.0	nt	3.5	-3.9	-19.4	nt	nt
C[C@@H]1CN([C@H](C)CO)C(=O)CCCn2cc(nn2)CO[C@H]1CN(C)S(=O)(=O)c1ccc2ccccc2c1	nt	-2.0	nt	nt	nt	nt	nt	nt
Cc1cc(C)nc(SCc2cc(=O)c(OC(=O)c3ccc(Br)o3)co2)n1	20.5	2.7	41.8	39.7	37.6	6.3	nt	nt
Cc1nn(C)c(C)c1NC(=O)Nc1ccc(Cl)c(Cl)c1	8.4	1.7	22.4	40.2*	37.2	60.2*	57.8*	24.6
COc1ccccc1N1CCN(C(=O)/C=C/c2c(Cl)nc3ccccn23)CC1	30.5	3.6	24.2	42.2*	43.6	58.7*	50.8*	35.9*
COc1ccc(N2C(=O)CC(NCC#N)C2=O)cc1 (centres undefined)	3.0	2.5	7.1	0.7	9.2	4.2	nt	nt
CC(=O)c1ccc(NC(=S)NC2CCCC(C)C2C)cc1 (centres undefined)	18.6	-0.8	10.5	47.4*	45.2	45.0*	43.5*	36.1*
Cc1onc(-c2ccccc2Cl)c1C(=O)O/N=C(\N)c1ccc([N+](=O)[O-])o1	13.5	-2.6	-8.6	44.2*	39.3	49.2*	28.1	44.0*
CC1CCC2(CC1)NC(=O)N(Cc1cccc(C(F)(F)F)c1)C2=O (centres undefined)	19.1	6.4	3.0	16.7	23.4	18.8	nt	nt
CCn1c(C)cc(/C=C2\NC(=O)N(Cc3ccc(Cl)cc3)C2=O)c1C	15.3	4.6	6.7	8.9	11.4	20.0	nt	nt
CC12CCC(C(=O)Nc3nc4ccc(Br)cc4s3)(OC1=O)C2(C)C (centres undefined)	-1.6	4.0	-6.7	47.8*	28.2	50.5*	42.2*	31.8*
CC(C)CN1C(=O)/C(=C/c2cccs2)NC1=S	-31.5	8.2	-34.2	48.2*	49.9	42.8*	16.9	40.5*
